# An excerpt weighted towards active compounds, which were near 2.4% of everything screened.
# CHO-K1 Ca PAM = nonselective calcium activators in parental CHO-K1 cells, primary screen, counter-screen for M1 PAM project, cell-based, Fluo-8 calcium fluorescence, full deck, 1536-well; ATP EC20; 0% at ATP EC20, 100% at ATP max; activation, % at 3 µM; hit rate 0.02% among 360,000; AID 602247, 2012;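 active = activation above the run cutoff, the mean activation of all test compounds plus 3 SD, cut at about 40% in these data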;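 also: peak over basal fluorescence ratio in a 140 s read after ATP addition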
# M1 ag parental = counter-screen for M1 agonists: effect in parental CHO-K1 cells; Fluo-8 calcium fluorescence; scaled to maximal ATP response, vehicle zero; activation, % at 3 µM; hit rate 0.48% among 360,000; in the data active = activation above about 15%;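 also: untransfected CHO-K1 host cells lacking M1 receptor as counterscreen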
# CHRM1 PAM = human M1 muscarinic receptor positive allosteric modulators, primary screen, CHO-K1 cells, Fluo-8 calcium fluorescence, 1536-well; Muscarinic acetylcholine receptor M1 (Homo sapiens), P11229; CHO-K1 hM1, ACh EC20; 0% = ACh EC20, 100% = maximal ACh; activation, % at 3 µM; hit rate 0.088% among 360,000; AID 588819, 2011; in the data active = activation above about 19%, passing the limit was not always enough
# Target sequence (P11229 whole entry, looked up): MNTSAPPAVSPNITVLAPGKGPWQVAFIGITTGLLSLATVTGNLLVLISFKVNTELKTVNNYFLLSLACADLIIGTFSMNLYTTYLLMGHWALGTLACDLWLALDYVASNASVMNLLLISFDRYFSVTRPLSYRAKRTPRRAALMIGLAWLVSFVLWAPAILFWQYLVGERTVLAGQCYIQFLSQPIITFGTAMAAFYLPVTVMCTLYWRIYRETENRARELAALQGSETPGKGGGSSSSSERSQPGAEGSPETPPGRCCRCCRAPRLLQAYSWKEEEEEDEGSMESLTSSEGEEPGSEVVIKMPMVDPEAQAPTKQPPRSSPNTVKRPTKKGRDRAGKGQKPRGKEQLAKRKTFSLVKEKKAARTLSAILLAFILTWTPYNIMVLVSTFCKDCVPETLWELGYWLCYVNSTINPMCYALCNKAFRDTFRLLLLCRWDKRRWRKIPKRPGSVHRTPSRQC
# M1 antag = human M1 muscarinic receptor antagonists, primary screen, CHO-K1 cells, Fluo-8 calcium fluorescence, 1536-well. Muscarinic acetylcholine receptor M1 (Homo sapiens), P11229. CHO-K1 hM1, ACh EC80 antagonist. inhibition, % at 3 µM. hit rate 1.3% among 360,000. AID 588852, 2011;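 active = percent inhibition above its own plate's cutoff, namely the mean of that plate's compound wells plus 3 SD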;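 also: peak over basal fluorescence ratio during 140 s after agonist addition; 0% = ACh EC80 plus DMSO and 100% = DMSO alone without agonist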
# CHO-K1 Ca antag = counter-screen for M1 antagonists: effect in parental CHO-K1 cells; inhibition, % at 3 µM; hit rate 0.6% among 360,000; ATP-induced calcium, Fluo-8 fluorescence;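 active = inhibition above a per-plate cutoff, the plate's mean sample inhibition plus 3 SD, cut at about 24% in these data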;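 also: 0% = DMSO plus EC80 ATP and 100% = DMSO alone without ATP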
# CHRM1 agonist = human M1 muscarinic receptor agonists, primary screen, Fluo-8 calcium fluorescence, CHO-K1 cells, HTS | CHO-K1 hM1, agonist mode; 0% DMSO, 100% acetylcholine EC100 | activation, % at 3 µM | hit rate 0.33% among 360,000;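 active = activation above the run's mean compound activation plus 3 SD, cut at about 16% in these data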;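 also: peak over basal fluorescence ratio within a 140 s kinetic read after compound addition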
# * = called active by the depositor; . = no result given; ! = not confirmed by another sample.
SMILES,CHO-K1 Ca PAM,M1 ag parental,CHRM1 PAM,M1 antag,CHO-K1 Ca antag,CHRM1 agonist
CC(C)(C)C(=O)NC(=S)NNC(=O)c1ccc(Cl)cc1Cl,-32.0,119.1*,-23.8,87.0*,58.7*,117.1*
Cc1ccc(NC(=O)C(C)N2CCc3ccccc3C2)cc1 (centres undefined),5.5,-0.5,-3.6,6.4,-8.8,-8.9
COC(=O)C1=C(C)NC(C)=C([N+](=O)[O-])C1c1ccccc1C(F)(F)F (centres undefined),7.9,0.1,-3.1,-17.0,34.8*!,-3.4
O=C(Nc1ccc(OC(F)(F)F)cc1)Nc1cccnc1,-1.6,4.0,3.2,-2.8,0.1,1.0
C=CCOc1cccc(C(=O)N2CCCC(Nc3ccc4c(c3)OCCO4)C2)c1 (centres undefined),-10.9,0.6,-2.9,-14.4,56.9*,-1.7
CC#CC(=O)N1CCC(n2nccc2NC(=O)CCc2ccccc2)CC1,-7.2,-0.1,6.0,-7.2,-2.9,-5.0
COc1cc(C(=O)Nc2nnc(C3CC3)s2)ccc1OCc1c(C)noc1C,-3.0,0.5,6.9,-5.1,-2.6,-4.6
O=C(CN1CCCC1)N1c2ccccc2Sc2ccc(C(F)(F)F)cc21,14.2,0.8,-19.2,99.2*,-14.9,-5.5
COc1ccc(CNCCCn2cnc3c(SC)ncnc32)cc1,22.0,1.5,-0.9,-8.7,-6.2,-7.2
CCOc1ccccc1N(CC(=O)N1CCCCCC1)S(=O)(=O)c1ccc(C)cc1,-2.2,-0.4,-1.2,0.9,-3.0,-6.3
CC1=[N+](C)N(c2ccccc2)C(=O)C1N=Cc1c(Cl)cccc1Cl (centres undefined),9.8,16.3*,12.4,-0.8,9.2,-5.8
Cc1cc(/C=C2\NC(=S)N(C)C2=O)ccc1N1CCCC1,-17.6,75.7*,-30.3,59.2*,60.0*,54.8*
COc1ccc(OC)c(NS(=O)(=O)c2ccc(-n3cccn3)cc2)c1,-9.8,1.7,-5.5,1.2,26.2*,-1.1
O=Cc1ccc(-c2cc(Cl)ccc2Cl)[nH]1,-12.4,-0.7,-8.5,9.7,23.6,-3.7
CCOc1ccc(NC(=O)CN(C)C(=O)c2ccc(OCC(=O)N3CCOCC3)c(OC)c2)cc1OCC,15.0,4.8,4.6,-0.5,-6.7,-5.4
CC(NC(=O)Nc1cccc(Cl)c1)C(c1cccs1)N1CCCC1 (centres undefined),8.6,14.0,-6.3,9.5,4.7,-7.0
CCOC(=O)Nc1ccc2c(c1)N(C(=O)CCN1CCOCC1)c1ccccc1S2=O (centres undefined),-5.4,0.4,-26.6,78.0*,0.7,-6.3
CN(C)CCCNC(=O)N1c2ccccc2C=Cc2ccccc21,9.8,0.8,-29.3,97.5*,-9.7,-8.8
COc1ccc(NS(=O)(=O)c2cccc(C(=O)NCC(c3ccccc3)N(C)C)c2)cc1 (centres undefined),6.1,3.3,-9.3,18.9,3.0,2.1
COc1ccc2c(c1)C1(Nc3ccccc3-c3nc4ccccc4n31)C(=O)N2 (centres undefined),12.6,37.4*,2.0,10.0,3.6,-0.3
COc1ccccc1CN1CCN(Cc2nc(Cc3ccccc3)no2)CC1,2.5,-0.3,-6.9,-2.8,0.9,-13.7
COc1ccc(S(=O)(=O)N2CCCC2CNC(=O)C(=O)NC2CCCC2)cc1 (centres undefined),10.2,0.7,9.8,-23.3,-7.6,-2.5
CCOC(=O)CNC(=O)CNC(=O)c1nn(-c2ccc(OC)c(Cl)c2)c(=O)c2ccccc12,-9.5,1.8,3.2,6.5,25.9*,-1.4
COc1cccc(C(=O)NCCS(=O)(=O)NCc2ccco2)c1,8.3,0.7,7.3,-13.8,36.8*,-2.9
O=C(COC(=O)c1ccc(O)cc1O)NC(=O)Cc1ccccc1,12.3,18.4*,2.3,4.2,-1.5,32.7*
CCOC(=O)C1CCN(C(=O)COc2ccc(Cl)cc2C)CC1,16.2,1.2,5.0,-7.0,-10.6,-3.6

# Compound activity as filed in PubChem BioAssay.
